# Assay results reported in PubChem BioAssay (NCATS).
# Records with an inconclusive call do not appear. Unmarked numbers belong to inactive results. Active and inactive are the calls of the source. The call rests on the fitted dose curve; in most records, active means well fitted inhibition curve with a large enough effect; inconclusive means small, poorly fitted or top-dose-only effect; inactive means flat fitted curve, though single readings scatter. Where a SMILES comes first, the peptide text is derived from it. The star is where a group is joined. AMC = Cc1cc(=O)oc2cc(N*)ccc12; Cbz = O=C(OCc1ccccc1)*
# Legend:
# CRL-7250 = normal cell line; test: Cytotoxic Profiling of Annotated Libraries Using Quantitative High-Throughput Screening (AID 1296008); details: Five cell lines viability, CellTiter-Glo ATP luminescence, 48-72 h; max response: stronger effect = lower value; further: potency means the concentration at half of the fitted maximal effect; on max response: on the % scale 0 is the no-effect control and ±100 the full control effect
# Summary of the method: (§1)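 Cytotoxicity was measured as CellTiter-Glo ATP luminescence, read after 10 min at room temperature. Compound treatment of the cells lasted 48 or 72 hr at 37 degrees Celsius in a qHTS format.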
# HEK293 = test: as above; details: Five cell lines viability, CellTiter-Glo ATP luminescence, 48-72 h; max response: stronger effect = lower value
# Summary of the method: as §1
# HaCat [1] = test: as above; details: Five cell lines viability, CellTiter-Glo ATP luminescence, 48-72 h; max response: stronger effect = lower value
# Summary of the method: as §1
# KB-3-1 = test: as above; details: Five cell lines viability, CellTiter-Glo ATP luminescence, 48-72 h; max response: stronger effect = lower value
# Summary of the method: as §1
# NIH3T3 = test: as above; details: Five cell lines viability, CellTiter-Glo ATP luminescence, 48-72 h; max response: stronger effect = lower value
# Summary of the method: as §1
# HACAT [2] = test: qHTS assay to identify novel small-molecules to repurpose for Merkel cell carcinoma treatment (AID 1296009); details: MCC and control cell lines, CellTiter-Glo viability, 72 h; at 44.8 µM (top of the series) unless noted
# Summary of the method: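 After compound transfer in DMSO, plates were kept 72 hr at 37 degree celsius. Luminescent ATP signal from CellTiter-Glo served as viability measure, normalized against DMSO and no-cell controls.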
# Further: nearly all actives have a fitted effect of over 60% in size.
Structure (SMILES),max response (CRL-7250) [%],max response (HEK293) [%],outcome (HaCat [1]),outcome (KB-3-1),outcome (NIH3T3),outcome (HACAT [2]),max response (KB-3-1) [%],max response (NIH3T3) [%],outcome (CRL-7250),Potency (HEK293)
COc1cccc(OC)c1-c1ccc(C[C@H](NC(=O)c2c(Cl)cccc2Cl)C(=O)O)cc1,1.89,-9.99,inactive,inactive,inactive,inactive,,,,
NC1=NC2(c3cc(NC(=O)c4ccc(F)cn4)ccc3F)COCC2CS1 (stereo not given),3.35,-14.7,inactive,,,inactive,-4.81,-8.12,,
C=C1[C@H](OC(C)=O)[C@H]2[C@@H](OC(=O)c3ccccc3)[C@@H](C)C[C@]2(O)[C@@H](OC(C)=O)[C@H](C)/C=C/C(C)(C)C(=O)[C@H](OC(C)=O)[C@H]1OC(C)=O,3.14,-5.03,inactive,inactive,,inactive [at 17.4 µM],,3.53,,
Nc1ncnc2c1ncn2[C@H]1O[C@@H](C(=O)N2CCN(CC(=O)Nc3cccc4c3CNC4=O)CC2)[C@H](O)[C@@H]1O,,1.78,inactive,inactive,inactive,inactive,,,inactive,
CC/C=C/C=C/C1(C)OC(CC(CO)OC)=CC1=O (stereo not given),-6.3,-18.9,inactive,inactive,,inactive,,1.62,,
CCC(C)/C=C(C)/C=C/C(=O)C1CCC(O)C(C)(O)C1=O (stereo not given),4.93,0.989,inactive,,inactive,inactive,9.09,,,
CC(=O)NC1CC(=O)C23C(=O)NC(Cc4c[nH]c5ccccc45)C2C(C)=C(C)C(O)C3/C=C/CC(C)/C=C(/C)C(O)C1O (stereo not given),-0.702,4.13,inactive,,inactive,inactive [at 17.4 µM],0.623,,,
CC1(C)CC[C@]2(C(=O)O[C@@H]3O[C@H](CO)[C@@H](O)[C@H](O)[C@H]3O)CC[C@]3(C)C(=CCC4[C@@]5(C)CC[C@H](OC6OC(C(=O)O)C(OC7OC(CO)C(O)C(O)C7O)C(O)C6O)C(C)(C)C5CC[C@]43C)C2C1 (stereo not given in full),0.724,3.09,inactive,inactive,inactive,inactive [at 9.27 µM],,,,
C[C@@H]1O[C@@H](O[C@H]2[C@H](O[C@H]3[C@H](O[C@H]4CC[C@@]5(C)C(CC[C@]6(C)C5CC=C5[C@@H]7CC(C)(C)C[C@@H](O)[C@]7(C)CC[C@]56C)[C@@]4(C)CO)O[C@H](C(=O)O)[C@@H](O)[C@@H]3O)O[C@H](CO)[C@H](O)[C@@H]2O)[C@H](O)[C@H](O)[C@H]1O (stereo not given in full),3.95,-3.77,inactive,inactive,inactive,inactive [at 9.27 µM],,,,
C=C(C)[C@@H]1CC[C@]2(C(=O)O)CC[C@]3(C)[C@H](CCC4[C@@]5(C)CCC(=O)C(C)(C)C5C(O)C[C@]43C)C12 (stereo not given in full),-6.3,,inactive,,,inactive [at 17.4 µM],-20.6,-1.28,,4.47 µM (active)
CC(C)C1C(OC(=O)/C=C/c2ccccc2)CC2(C)OC2CCC2(C)OC2C1O (stereo not given),,-5.07,inactive,,,inactive,9.34,-5.79,inactive,
Fc1ccc(-c2c3cccc(C(F)(F)F)c3nn2Cc2ccc(F)cc2Cl)cc1,-3.03,0.746,inactive,,inactive,inactive,-3.04,,,
Cn1c2ccc(NC(=O)c3ccccc3)cc2c(=O)n2nc(C(=O)O)cc12,,-1.26,inactive,,inactive,inactive [at 17.4 µM],0.84,,inactive,
O=C(O)CCc1c(C(=O)O)[nH]c2cc(Cl)cc(Cl)c12,-1.79,-7.05,inactive,inactive,inactive,inactive [at 17.4 µM],,,,
CC1=CC(=O)CC(C)(C)C1CO[C@@H]1O[C@H](CO)[C@@H](O)[C@H](O)[C@H]1O (stereo not given in full),-5.79,-1.36,inactive,,,inactive,7.69,-1.71,,
CC1=CC(=O)CC(C)(C)C1CCC(C)O[C@@H]1O[C@H](CO)[C@@H](O)[C@H](O)[C@H]1O (stereo not given in full),,3.44,inactive,,,inactive,5.09,0.902,inactive,
CCc1cc(CC[C@]2(C3CCCC3)CC(O)=C(Cc3nc4nc(C)cc(C)n4n3)C(=O)O2)cc(CC)n1,,0.838,inactive,,,inactive,-0.912,-7.94,inactive,
CC1(C)C2CCC1(C)C(OC(=O)C(O)(CC(=O)O)CC(=O)O)C2 (stereo not given),,-0.502,inactive,inactive,,inactive,,3.45,inactive,

Structure (SMILES),max response (CRL-7250) [%],max response (HEK293) [%],outcome (HaCat [1]),outcome (KB-3-1),outcome (NIH3T3),outcome (HACAT [2]),max response (KB-3-1) [%],max response (NIH3T3) [%],outcome (CRL-7250),Potency (HEK293)
CC1(C)CC[C@]2(C(=O)O[C@@H]3O[C@H](CO)[C@@H](O)[C@H](O)[C@H]3O)[C@H](O)C[C@]3(C)C(=CCC4[C@@]5(C)CC[C@H](O[C@@H]6OC[C@@H](O)[C@H](O)[C@H]6O)[C@@](C)(C(=O)O)C5CC[C@]43C)[C@@H]2C1 (stereo not given in full),-8.24,-10.4,inactive,,,inactive [at 17.4 µM],-4.94,4.43,,
COc1cc(CC2COC(c3ccc(OC4OC(CO)C(O)C(O)C4O)c(OC)c3)C2CO)ccc1O (stereo not given),,0.464,inactive,inactive,inactive,inactive [at 17.4 µM],,,inactive,
C=C1C(=O)O[C@@H]2C[C@]3(C)[C@@H](CCC(C)=O)[C@@H]3C[C@H]12,4.44,-12.9,inactive,,inactive,inactive,2.7,,,
COc1cc2c(cc1O)C(c1ccc(O)cc1)C(C)C(C)C2 (stereo not given),-22.8,-21.2,inactive,,,inactive,-7.89,-6.55,,
COc1cccc(C(=O)NCCNc2nc3cc(C)cc(C)c3cc2C#N)c1,-1.46,-19,inactive,,,inactive,5.87,-4.31,,
O=C(O)/C=C/c1ccc2occc2c1O[C@@H]1O[C@H](CO)[C@@H](O)[C@H](O)[C@H]1O,-6.75,1.57,inactive,inactive,inactive,inactive,,,,
CCC(=O)N1CCc2cc(OC)c(O)cc2C1,-24.5,-5.69,inactive,,,inactive,-5.14,3.84,,
Cc1cc(=O)oc2cc(NC(=O)[C@H](CCC(=O)O)NC(=O)[C@H](CC(C)C)NC(=O)[C@H](CC(C)C)NC(=O)OCc3ccccc3)ccc12 (Cbz-Leu-Leu-Glu-{AMC}),-3.16,-3.22,inactive,,,inactive,3.3,-20.3,,
C=C1C[C@]23C[C@@]1(O)CC[C@H]2[C@@]12C=C[C@H](O)[C@@](C)(C(=O)O1)[C@H]2[C@@H]3C(=O)O,0.765,-0.839,inactive,,,inactive,7.38,2.3,,
C/C1=C\CC[C@]2(C)O[C@H]2C(=O)c2c(C)coc2C1,1.23,-1.35,inactive,,inactive,inactive,-3.14,,,
NC(=O)[C@H](Cc1ccccc1)NC(=O)[C@H](CCCN=C(N)N)NC(=O)C12CC3CC(CC(C3)C1)C2,-2.98,-11.4,inactive,inactive,inactive,inactive [at 9.27 µM],,,,
COc1ccccc1CN[C@H]1CCCN[C@H]1c1ccccc1,,-1.91,inactive,,inactive,inactive,1.76,,inactive,
C[C@@H]1O[C@@H](O[C@@H]2[C@@H](O)[C@H](O[C@@H]3[C@@H](O)[C@@H](O)[C@H](O[C@H]4[C@H](OC(=O)[C@]56CCC(C)(C)C[C@H]5C5=CCC7[C@@]8(C)C[C@H](O)[C@H](O[C@@H]9O[C@H](C(=O)O)[C@@H](O)[C@H](O)[C@H]9O)[C@@](C)(CO)C8[C@H](O)C[C@@]7(C)[C@]5(C)C[C@H]6O)O[C@@H](CO)[C@@H]4O)O[C@H]3C)OC[C@H]2O)[C@H](O)[C@H](O)[C@H]1O (stereo not given in full),0.0733,1.63,inactive,inactive,inactive,inactive [at 9.27 µM],,,,
CC(C)=CCC[C@@](C)(O)[C@H]1CC[C@]2(C)[C@@H]1[C@H](O)CC1[C@@]3(C)CC[C@H](O[C@@H]4O[C@H](CO)[C@@H](O)[C@H](O)[C@H]4O[C@@H]4O[C@H](CO)[C@@H](O)[C@H](O)[C@H]4O)C(C)(C)[C@@H]3CC[C@]12C (stereo not given in full),4.67,1.62,inactive,inactive,inactive,inactive [at 17.4 µM],,,,
COc1cc2c(c(OC)c1O)C(c1ccc(O)cc1)C1C(=O)OC3C(COC(=O)C1=C2)OC(CO)(OC1OC(COC(=O)/C=C/c2ccc(OC4OC(C)C(O)C(O)C4O)cc2)C(O)C(O)C1O)C3O (stereo not given),2.78,-18.4,inactive,,inactive,inactive [at 9.27 µM],-2.91,,,
CCCC1=CC2=C(CO1)C(=O)C(C)(O)C(OC(=O)c1c(C)cc(OC)cc1O)C2 (stereo not given),-6.12,-3.53,inactive,inactive,inactive,inactive [at 17.4 µM],,,,
CC1=CC2=C(C)C(=O)C(C)(O)C(O)C2CO1 (stereo not given),-6.39,-9.93,inactive,,,inactive,5.71,1.32,,
